# Assay results from ChEMBL document CHEMBL4296182, “CO-ADD screening of NIH NCI Diversity Set V”.
# For part of these data: Measured potencies and affinities stand elsewhere.
# How the values were obtained:
# Staphylococcus aureus = assay: Antibacterial activity against Staphylococcus aureus MRSA ATCC 43300 (CO-ADD:GP_020); MIC in CAMBH media using NBS plates, by Resazurin F(560/590); format: functional; conditions: Concentration 20 uM, ASSAY_TEST Inhibition of Bacterial Growth, detection method Resazurin, Fluorescence (ex560/em590), MEDIA CAMHB, plate type 384well, CORNING #3640, time 18 hr
# Acinetobacter baumannii = assay: Antibacterial activity against Acinetobacter baumannii ATCC 19606 (CO-ADD:GN_034); MIC in CAMBH media using NBS plates, by Resazurin F(560/590); format: functional; conditions: Concentration 20 uM, ASSAY_TEST Inhibition of Bacterial Growth, detection method Resazurin, Fluorescence (ex560/em590), MEDIA CAMHB, plate type 384well, CORNING #3640, time 18 hr
# Escherichia coli = assay: Antibacterial activity against Escherichia coli ATCC 25922 (CO-ADD:GN_001); MIC in CAMBH media using NBS plates, by Resazurin F(560/590); format: functional; conditions: Concentration 20 uM, ASSAY_TEST Inhibition of Bacterial Growth, detection method Resazurin, Fluorescence (ex560/em590), MEDIA CAMHB, plate type 384well, CORNING #3640, time 18 hr
# Klebsiella pneumoniae = conditions: Concentration 20 uM; ASSAY_TEST Inhibition of Bacterial Growth; detection method Absorption (OD600); MEDIA CAMHB; plate type 384well; NBS; CORNING #3640; time 18 hr
# Candida albicans = conditions: 20 µM
# Cryptococcus neoformans = conditions: Concentration 20 uM; ASSAY_TEST Inhibition of Fungal Growth; detection method Resazurin; Absorption (OD600-OD570); plate type 384well; NBS; CORNING #3640
Compound,Inhibition (Staphylococcus aureus) [%],Inhibition (Acinetobacter baumannii) [%],Inhibition (Escherichia coli) [%],Inhibition (Klebsiella pneumoniae) [%],Inhibition (Candida albicans) [%],Inhibition (Cryptococcus neoformans) [%]
Oc1ncc(I)cc1I,37.5,6.08,2.67,22.74,4.4,23.72
C(COC1CC2CC1C1C2CC2OC21)OC1CC2CC1C1C2CC2OC21 (stereo unspecified),7.31,15,5.47,11.14,-1.79,-10.71
CC(C)(C)N1CC(OC(N)=O)C1,21.14,-14.09,8.01,8.74,1.7,-9.34
CCOc1ccc(NC(=O)N(O)C2(C#N)CCCCC2)cc1,13.16,8.44,2.02,18.05,5.54,-2.32
CC(=O)O[C@H]1CC[C@@]2(C)[C@@H](CC[C@@H]3[C@@H]2CC(=O)[C@@]2(C)[C@H]3C[C@@H]3CC(C)=CC(=O)[C@@H]32)C1,25.43,-5.19,14.73,18.64,2.5,-9.27
CSc1nc(N)c(C(=O)Nc2ccc([N+](=O)[O-])cc2)s1,3.88,5.85,8.19,8.8,7.49,-10.16
Cc1ccc(-c2cssc2=S)cc1,-26.91,-10.22,-20.59,2.16,13.1,11.55
Cc1c(COC(=O)NC(C)C)c(COC(=O)NC(C)C)c2n1CS(=O)(=O)C2,22.95,-7.7,11.68,15.71,3.64,-8.35
COc1cc2c(=O)n3c4c(cccc4c2cc1OC)CC3,9.4,-8.34,13.88,1.26,1.37,-14.32
NC(=O)SCC(=O)Nc1ccccc1C(=O)O,2.18,6.48,-0.39,23.65,9.98,-3.81
CCOC(=O)c1c[nH]nc1O,2.24,-6.35,-2.97,21.4,-1.88,1.44
N#Cc1cnn2ccn(C3OC(CO)C(O)C3O)c12 (stereo unspecified),2.98,-3.63,8.76,13.94,4.75,-11.71
N#CCCCCN1CCCC1,4.35,-8.73,3.27,18.95,-1.32,-2.95
CCOc1cc2c(Cl)ncnc2c(OCC)c1OCC,4.34,-8.17,3.68,0.85,2.82,-6.05
O=C(Nc1cc(-c2ccccc2)[nH]n1)c1ccc(Cl)cc1,11.18,-15.73,6.31,6.21,8.34,-8.44
CCOc1ccc(NC(=O)Nc2cc(C(C)C)c(O)cc2C)cc1,12.02,-0.68,-2.75,20.87,4.16,-21.1
Sc1nc2ccccc2n2cccc12,2.5,-10.79,2.01,3.32,17.9,-1.74
O=[N+]([O-])c1ccc(Cn2cnc3c(O)ncnc32)cc1,10.19,8.82,7.89,11.73,2.42,-11.97

Compound,Inhibition (Staphylococcus aureus) [%],Inhibition (Acinetobacter baumannii) [%],Inhibition (Escherichia coli) [%],Inhibition (Klebsiella pneumoniae) [%],Inhibition (Candida albicans) [%],Inhibition (Cryptococcus neoformans) [%]
Cc1ccc(Nc2nnc(S)s2)cc1F,-5.24,-6.73,5.51,11.86,12.1,17.67
Br.CN(C)c1n/c(=N/Cc2ccco2)ss1,15.96,6,7.56,27.1,6.89,-13.39
CCOC(=O)Nc1ccc2[nH]c(-c3cscn3)nc2c1,14.96,-19.41,13.31,4.63,-2.03,-11.31
O=[N+]([O-])c1ccc(NN=C(c2ccccc2)c2ccccc2)nc1,5.39,-2.58,13.19,5.05,3.51,-2.84
OC(c1ccccc1)(c1ccccc1)c1nccn1-c1ccccc1,0.11,-3.61,5,3.43,1.72,-7.88
Cc1cc(=O)c2c(o1)C(=O)c1occc1C2=O,-16.99,-9.35,-16.26,2.36,7.04,24.84
OC(COc1ccccc1)CN1CCN(c2ccccc2)CC1 (stereo unspecified),6.47,-11.62,3.6,14.06,0.81,-11.95
O=C1c2ccccc2C(=Cc2cccnc2)c2ccccc21,8.79,-7.39,6.86,10.23,9.01,-9.38
CC(C)(C)CC(C)(C)n1nnnc1N,12.74,-17.3,15.8,12.31,0.83,-5.24
COc1ccc(C(C)=O)cc1CO/N=C1\CSCc2ccccc21,16.78,9.55,4.94,9.39,18.6,-2.91
Sc1cnnc2ccccc12,-0.57,-12.95,-15.13,9.37,6.56,22.39
COc1cc2c(cc1OC)[N+]([O-])=C(c1ccccc1)C2=O,11.49,-5.23,9.41,-2.97,13.8,-4.84
CCOC(=O)C(=Cc1ccc(Br)cc1)C(=O)OCC,4.77,8.54,-5.6,28.34,19,-1.07
CCC1(C(=O)OC)CCc2c(cc(OC)c3ccccc23)C1=O (stereo unspecified),5.5,-17.62,8.82,8.69,3.67,-10.67
CCCSc1ncnc2[nH]ncc12,4.5,-9.04,5.02,27.49,6.91,-5.45
O=C(O)c1ccc2c(c1Nc1ccccc1)C(=O)c1ccccc1C2=O,9.32,-23.2,18.5,7,1.26,-10.37
COc1cc(NC(=O)CCl)ccc(=O)c1,-5.48,6.09,9.48,4.54,1.92,-8.46
Cc1cccc(N=C(S)Nc2cccc(C)n2)n1,2.02,12.82,3.58,8.62,3.4,-9.05
